# SW480 rereplic: A quantitative high throughput screen for small molecules that induce DNA re-replication in SW480 colon adenocarcinoma cells; SW480 DNA re-replication, Hoechst DNA content imaging, 48 h; Potency, µM (top dose mostly 46.1 µM), without a hit: top-dose re-replication activation, usual class: activators; 1.8% of 340,000 active; AID 624297, 2012; note: potency is the fitted concentration of half-maximal effect; % of control where 0% means no effect; nearly all actives have a fitted effect of over 55% in size
#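 DNA re-replication was detected as more nuclei of elevated Hoechst intensity after 48 hr exposure to compound (23 nL pinned per well of 250 cells).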
# ATXN viability: Viability Counterscreen for Primary qHTS for Inhibitors of ATXN expression; Potency, µM (doses to about 56.7 µM), actives largely listed as cytotoxic; S2 cells (HEK-293 line with an ATXN2-luciferase reporter) viability, CellTiter-Fluor protease fluorescence, 24 h; AID 651635, 2014; 0.49% of 400,000 active; note: potency is the fitted concentration of half-maximal effect; nearly all actives have a fitted effect of over 40% in size
# MCF10A rerep: A quantitative high throughput screen for small molecules that induce DNA re-replication in MCF 10a normal breast cells; Potency, µM (doses to about 46.1 µM), for inactives: at the highest dose activity, positive = re-replication, actives largely listed as activators; MCF 10A DNA re-replication, Hoechst nuclear intensity, 48 h; 2.9% of 350,000 active; note: potency is the fitted concentration of half-maximal effect; % of control where 0% means no effect; nearly all actives have a fitted effect of over 50% in size
# ATXN2 expr inh: Primary qHTS for Inhibitors of ATXN expression | HEK-293 ATXN2-luciferase reporter, luminescence, 24 h | Potency, µM (highest dose often 57 µM), inactives show at the highest dose activity change, negative = inhibition, actives largely listed as inhibitors | 0.72% of 360,000 active; note: potency is the fitted concentration of half-maximal effect; % is set by controls: 0 for no effect and ±100 for the full control effect; nearly all actives have a fitted effect of over 55% in size
#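 qHTS (up to 57 uM final) was run with 24 h compound exposure of reporter cells at 37 °C. Each well was multiplexed: SteadyGlo luminescence measured ATXN2-luciferase expression after a fluorogenic Gly-Phe-AFC viability readout (25 uM final).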
# IL-1B inflam inh: qHTS for Inhibitors of Inflammasome Signaling: IL-1-beta AlphaLISA Primary Screen; THP-1 LPS/ATP IL-1B secretion, AlphaLISA, 16 h; active compounds read low; activity change, % at 57.5 µM; 4.7% of 360,000 active; in the data active = activity change below about -50%; inconclusive = mostly about -30% to -49%; note: % is set by controls: 0 for no effect and ±100 for the full control effect
#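 Secreted IL-1B measured by AlphaLISA bead assay after 16 h compound exposure of THP-1 cells; compounds (final up to 57.5 uM) added 1 h before LPS (250 ng/mL) and ATP (1.25 mM) stimulation; lower signal means less secretion.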
# PINK1 modulator: A Quantitative High throughput Screen to Identify Chemical Modulators of PINK1 Expression | 0.2% of 410,000 active | AID 624263, 2012 | PINK1 immunofluorescence, high-content cytometry, 24 h | Potency, µM (highest dose often 76.6 µM), for the others: top-dose activation (PINK1 increase), hits mostly activators; active = well fitted activation curve with a large enough effect; inconclusive = small, poorly fitted or top-dose-only effect; cell line not stated here; note: potency is the fitted concentration of half-maximal effect; % of control where 0% means no effect; nearly all actives have a fitted effect of over 65% in size
#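 Decision-based qHTS: stable cells, 24 h exposure to five compound concentrations, CCCP as control. Fixed cells stained for PINK1 plus nuclear, mitochondrial and cell markers, cytometer read.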
# Starred values were filed as active, the others as inactive; i = inactive; ? = inconclusive; · = no result shown; [ ] = dose if it differs, or a comment. Only some compounds are listed: those with a hit (about 7.1% of all), similar ones and a draw of the others. Unless noted, calls come from the whole dose curve; as a rule, active = well fitted curve in the direction sought with a large enough effect; inconclusive = small, poorly fitted or top-dose-only effect, or another doubt; inactive = no such curve, though single readings can be large; an effect the other way counts as inactive or inconclusive.
SMILES,SW480 rereplic,ATXN viability,MCF10A rerep,ATXN2 expr inh,IL-1B inflam inh,PINK1 modulator
CSc1ccc(CNC(=O)Cn2c(-c3cccs3)cc3cc(F)ccc32)cc1,·,?,·,-16%,·,7%
CN(C1=C(N2CCCCC2)C(=O)c2ccccc2C1=O)c1ccccc1,12%,?,?,-8%,-82*,·
COc1ccc(NC(=O)c2cnc[nH]2)cc1,·,i,·,1%,·,3%
CCc1ccc(C2N=C(N)Nc3nc4ccccc4n32)cc1 (configuration not stated),·,i,·,1%,·,1%
CCCC(=O)Nc1ccc2oc(-c3ccc(OC)c(Br)c3)nc2c1,?,i,18µM*,10%,-2,?
COc1ccc(C2=NN(C(=O)c3cccs3)C(c3ccccc3O)C2)cc1 (configuration not stated),24%,?,21µM*,·,-59*,2%
CCc1ccc2c(CN3CCN(Cc4ccccc4)CC3)cc(=O)oc2c1,-1%,i,16%,-21%,-61*,0%
CCCc1ccc(OC(=O)c2cccs2)cc1,-7%,i,1%,3%,-16,10%[38.3 µM]
CC(=O)c1cccc(NC(=O)N2CCC(CN3CCCCC3)CC2)c1,·,i,·,-5%,·,0%
O=C(CCc1nc2cccnc2n1Cc1cccs1)Nc1cccc(Cl)c1,·,·,·,·,·,1%
Cc1ccc(C)c(N2CCN(C(=O)C3CCCN(c4ncnc5c4nc4n5CCCCC4)C3)CC2)c1 (configuration not stated),26%,?,21µM*,?,?,13%
Cc1[nH]c2ccc(C(=O)NC3CCC(C)CC3)cc2c1C (configuration not stated),9%,i,-5%,·,-14,2%
COc1cc(/C=C/C(=O)OCC(=O)NCCc2ccc(S(N)(=O)=O)cc2)ccc1OCC#N,2.6µM*,i,?,-7%,-9,1%
CN(c1ncccc1CNc1nc(Nc2ccc3c(c2)CC(=O)N3)ncc1C(F)(F)F)S(C)(=O)=O,·,·,·,4.3µM*,·,·
S=c1[nH]nc(C2CCCCC2)n1/N=C/c1ccc(Br)cc1,-6%,i,?,0%,-15,1%
CN(C)c1ccc(C2C=C(c3ccc(Cl)cc3OC(F)F)Nc3ncnn32)cc1 (configuration not stated),23µM*,i,4.1µM*,-30%,14,2%
CCCSCCCNC(=O)CN1C(=O)CCn2nc(-c3cn(C)c4ccccc34)cc21,·,i,·,-24%,·,1%
O=C1/C(=C/c2ccccc2)CN(C(=O)CCN2CCOCC2)C/C1=C\c1ccccc1,?,21µM*,2.3µM*,27µM*,-101*,-7%
CSc1ccccc1C(=O)NCCOc1cccc(C)c1,14%,i,16%,-11%,-91*,0%
O=c1[nH]c2ccccc2c2oc(CCl)nc12,-5%,i,21µM*,-22%,-101*,-2%
Cc1ccc(S(=O)(=O)N2CCCCC2)cc1NC(=O)CNC(C)c1ccc(Cl)c(Cl)c1 (configuration not stated),22%,?,1%,?,-63*,1%
Cc1noc2ncnc(Oc3cc(Cl)ccc3Cl)c12,?,?,?,-7%[11.3 µM],-102*,0%
COC[C@H](c1ccc(C(F)(F)F)cc1)N1CCN(C2(C)CCN(C(=O)c3c(C)ncnc3C)CC2)C[C@H]1C,·,i,·,·,·,·
CCOc1ccccc1NC(=O)Cn1nnc(C(=O)NCc2ccc3c(c2)OCO3)c1N,?,?,4.6µM*,·,30,5%
CCN(CCCNC(=O)C1CCN(S(=O)(=O)CC)CC1)c1ccccc1,10%,i,2.9µM*,7%,27,-1%[38.3 µM]
SMILES,SW480 rereplic,ATXN viability,MCF10A rerep,ATXN2 expr inh,IL-1B inflam inh,PINK1 modulator
CCCCN(CC)CCNC(=O)c1cc2c(=O)n(CC)c3ccccc3c2s1,2%,i,5%,-14%,?,-2%
OCC1OC(n2cnc3c(NO)ncnc32)C(O)C1O (configuration not stated),·,·,·,·,·,-1%
CCC(C(=O)Nc1ccc(C(=O)OC)cc1)n1nc(-c2ccc(C)cc2)c2c(c1=O)CCCC2 (configuration not stated),·,i,·,-25%,·,1%
O=C(COC(=O)c1cccc(Br)c1)NCC1CCCO1 (configuration not stated),-4%,i,1%,3%,-4,1%
Cc1cc([N+](=O)[O-])ccc1NC(=O)c1cncc(Br)c1,8%,i,1%,6%,-67*,1%
CN(Cc1ccccc1)c1nc2c(c(=O)n(C)c(=O)n2C)n1CCCc1ccccc1,-2%,i,26µM*,4%,11,2%
c1cncc(Nc2c3ccccc3nc3ccccc23)c1,5%,·,6%,-22%,-94*,-2%
O=C(Nc1cccc(Cl)c1)C1CCCN(S(=O)(=O)c2ccc(F)cc2)C1 (configuration not stated),10%,i,28%,-20%,-51*,-4%[38.3 µM]
O=C(c1ccc2c(=O)n(-c3ccccc3)c(=O)[nH]c2c1)N1CCN(Cc2cccs2)CC1,·,·,·,·,·,0%
Cc1ccc(N=Nc2ccc(O)c3ncccc23)cc1,1.2µM*,?,?,13µM*,2,18%
O=C(O)c1ccc(Nc2c3ccccc3nc3ccccc23)cc1,?,·,21µM*,7%,-13,0%
CCN(CC)CCNC(=O)c1ccc(NC(=O)c2cn(-c3ccc(F)cc3)nc2-c2cccc(OC)c2)cc1,16%,28µM*,?,?,-90*,-1%
CC(OC(=O)c1cc2sccc2n1C)C(=O)NCC1CCCO1 (configuration not stated),-2%,i,6%,4%,12,10µM*
NNc1nc2ccc(Cl)cc2s1,?,i,21µM*,0%,-20,2%
COc1cccc(/C=C2\SC(=S)N(CC(=O)N(C)C3CCS(=O)(=O)C3)C2=O)c1 (configuration not stated),?,·,?,-23%,0,0%
CC(C)(C)c1ccc(-c2nc(C#N)c(NCCCn3ccnc3)o2)cc1,-52%,i,-7%,11%,-95*,3%
Cc1ccc2nc(NCC(=O)O)nc(-c3ccccc3)c2c1,-1%[9.22 µM],i,22%,2%,-3,1%
Cc1ccc(NC(=O)Cn2c(-c3ccc4c(c3)OCO4)cn(-c3ccccc3)c2=O)cc1,·,i,·,12%,·,-1%
